According to PubChem BioAssay AID1766 (National Center for Advancing Translational Sciences (NCATS), 2009):
In all, about 290,000 compounds went through this assay and fewer than 10 were called active. Roughly 3% stayed inconclusive and do not appear here. Only a sample is shown. Unmarked numbers belong to inactive results. Calls follow the shape of the dose curve; as a rule, active = well fitted curve in the direction sought with a large enough effect in the polarisation (not every such curve was filed as active); inconclusive = small, poorly fitted or top-dose-only effect, or effect the other way, or a change in a side signal; inactive = no such curve, though single readings can be large or run the other way; the % refers to the polarisation.

Assay: qHTS Assay for Inhibitors Targeting the Menin-MLL Interaction in MLL Related Leukemias: Competition With Fluorescein Labeled MLL-derived Peptide; also: % of control where 0% means no effect
Settings: Fluorescence polarization, fluorescein-MLL peptide displacement from menin; series mostly up to 61.4 µM; FP activity change: at the top concentration
Text: qHTS Assay for Inhibitors Targeting the Menin-MLL Interaction in MLL Related Leukemias NIH Chemical Genomics Center [NCGC] NIH Molecular Libraries Probe Centers Network [MLPCN] MLPCN Grant: MH084875-01A1 Assay Submitter (PI): Jolanta Grembecka, Tomasz Cierpicki, University of Virginia Translocations of the MLL (Mixed Lineage Leukemia) gene are frequently found in human leukemias affecting both children and adults. Fusion of MLL to one of more than 60 genes results in generation of oncogenic proteins upregulating Hox genes, which are vital to blood cell development. Patients harboring fusion of the MLL gene suffer from aggressive leukemias and respond poorly to available therapies. All of the oncogenic fusion proteins have a preserved N-terminal fragment of MLL that has been identified to interact with menin. It has been recently discovered that association with menin is critical to the leukemogenic activity of the MLL fusion oncoproteins. Selective targeting of the menin-MLL interaction could provide an attractive therapeutic approach to develop novel drugs for MLL-related leukemias. Small molecules blocking the menin-MLL interaction should reverse the oncogenic potential of MLL fusion proteins. We have developed and optimized a fluorescence polarization-based assay for the identification of Menin-MLL inhibitors. The assay was run employing two different MLL-derived peptides. The present assay uses a 12 amino acid peptide labeled with fluorescein at its N-terminus. This peptide consists of the menin high affinity binding motif from MLL and is potently bound by menin. Another peptide with a mutated sequence, labeled with Texas Red, was used in parallel as a less stringent screen for inhibitors.
The Menin protein, the MLL-wild type (w.t.) derived peptide (N-terminal 12 amino acids), the MLL-derived peptide labeled with Texas Red and the MLL-w.t. peptide labeled with Fluorescein were kindly supplied by laboratory of Dr. Jolanta Grembecka, University of Virginia. All protein and peptide solutions were stored in single use aliquots at -80C. The Eu3+ Cyrptate-conjugated mouse monoclonal antibody anti-6 Histidine (Eu3+-AB) and the Streptavidin-XL665 conjugate (XL665) were purchased from Cisbio International (Bedford, MA). All antibody and XL665 conjugate solution stocks were stored in single use aliquots at -20C. The Buffer components for all assays were purchased from Sigma-Aldrich (St. Louis, MO) and Invitrogen (Carlsbad, CA). FP Assay Reagents: 1. FP reaction buffer: 50 mM Tris-HCl pH 7.5, 50 mM NaCl, 1mM DTT. Before use, 0.05% BSA is added. 2. Menin protein, MLL-w.t. labeled with fluorescein, MLL-mutant peptide labeled with texas red. Stored in singe use aliquots at -80C. 3. MLL-w.t. unlabeled peptide as positive control: 10 uM final in FP buffer. FP Assay Procedure: 1. Prepare Menin at 200 nM, MLL-w.t.-fluorescein at 25 nM, and MLL-mutant-texas red at 50 nM mixture in FP buffer. 2. Prepare Menin at 200 nM, MLL-w.t.-fluorescein at 25 nM, MLL-mutant-texas red at 50 nM, and 10 uM MLL-w.t. unlabeled mixture in FP buffer. 3. Prepare MLL-w.t.-fluorescein at 25 nM and MLL-mutant-texas red at 50 nM mixture in FP buffer. 3. Dispense 4 ul per well of reagent in step 1 in columns 2, 4 - 48 in a black 1536 well plate, dispense 4 ul per well of reagents from steps 2 and 3 in columns 1 and 3 respectively. Incubate plate at ambient for 15 minutes. 4. Transfer 23 nl per well of compound to plate and incubate at ambient for 1 hr. 5. Read fluorescence polarization for each label using the PerkinElmer Envision. Envision protocol for fluorescein: FITC FP Dual Enh Mirror, Excitation filter 480, Emission filter (1) P-pol 535, Emission filter (2) S-pol 535 Envision protocol for texas red: FP Dual Enh Mirror, Excitation filter 555, Emission filter (1) P-pol 632, Emission filter (2) S-pol 632

SMILES | FP activity change
CC(C)(C)c1ccc(Cn2nnc3c(=O)[nH]c(C4CCCN(C(=O)c5ccco5)C4)nc32)cc1 (configuration not stated) | 2.29%
C/C=C/C=N/NC(=O)c1ccncc1 | -2.94%
CCC(=O)Nc1nc(C)c(C(=O)Nc2cccc(Cl)c2)s1 | -0.766%
COC(=O)c1ccc(CN2C(=O)NC(c3ccccc3)(c3ccccc3)C2=O)o1 | -3.74%
O=C(Nc1nnc(-c2ccccc2F)s1)c1ccccc1F | 0.841%
S=c1[nH]c(-c2cccs2)cn1-c1ccccc1 | -10%
Cc1ccc(-c2csc(N3CCN(c4cc5c(cc4Cl)nc(-c4ccncc4)n5CCOCCO)CC3)n2)cc1 | -0.208%
CCOc1ccc(-n2c(SCC(=O)OC)nc3sc4c(c3c2=O)CCN(C)C4)cc1 | 6.86%
COC(=O)c1ccc(Nc2ncnc3sccc23)cc1 | 3.91%
Cc1ccc(NC(=O)Nc2cccnc2)cc1 | -1.76%
Cc1ccc(N(Cc2ccccc2O)C(=O)c2ccccc2F)cc1 | -5.27%
Cc1ccccc1NC(=S)NC(=O)Cc1ccc(Cl)cc1 | -2.56%
O=C(NCCCO)c1cc2c([nH]c3ccccc32)c(-c2ccc(F)cc2)n1 | -0.599%
Cc1cc(CNC(=O)C2CCC(=O)N(CCc3ccc(Cl)cc3)C2)no1 (configuration not stated) | 4.02%
O=C1CCC([N+](=O)[O-])C(c2ccccc2Br)N1 (configuration not stated) | -0.866%
CSc1nnc2ccc(-c3ccc(C)cc3)nn12 | 3.46%
Cc1ccc(C(=O)c2coc3ccc(O)c(CN(C)C)c23)cc1 | -0.231%
CC1(C(=O)NCCc2c[nH]c3ccccc23)C=CC2(CCCCC2)N1C(=O)c1ccccc1 (configuration not stated) | 0.914%
Cc1ccc(O)c(NC(=O)c2cc(-c3ccco3)on2)c1 | 11%
Cc1ccccc1NC(=O)CCOc1ccccc1 | 0.005%
Cc1ccc(SCC(CC(C)C)N2CCN(CCc3ccccc3)CCC2=O)cc1 (configuration not stated) | 4.19%
NS(=O)(=O)c1ccc(CCNC(=O)c2nc(CS(=O)(=O)c3ccc(Cl)cc3)no2)cc1 | -0.948%

SMILES | FP activity change
O=C1CCN(Cc2ccccc2)CCN1[C@H](CSc1ccccc1)c1ccccc1 | 0.158%
CS(=O)(=O)N(CC(=O)N1CCCCCC1)c1cccc(Cl)c1Cl | -2.08%
COc1ccc(NC(=O)N2CCCC2C(=O)NCc2ccccc2Cl)cc1 (configuration not stated) | -7.57%
O=C(NCCCN1CCOCC1)C1CCCN(S(=O)(=O)N2CCCCC2)C1 (configuration not stated) | 0.555%
Cc1cc(F)ccc1N1CCC(N2CCN(C)C(CCO)C2)CC1 (configuration not stated) | -7.47%
Cc1cccc(C(=O)OC(C)CN2CCCC2)c1 (configuration not stated) | 5.39%
Cc1cn([C@H]2CC(F)[C@@H](CO)O2)c(=O)[nH]c1=O (some centres not stated) | -4.2%
CN1C(=O)CN2CCc3ccccc3C2c2cc(Cl)ccc21 (configuration not stated) | -5.51%
C=C1C(=CC=C2CCC[C@@]3(C)[C@@H]2CC[C@H]3[C@H](C)CCCC(C)C)C[C@@H](O)C[C@@H]1O | 9.09%
COc1ccc(NC2CCCN(C(=O)c3ccncc3)C2)cc1 (configuration not stated) | -4.31%
COc1cccc(OCc2cc(C(=O)N3CCN(C(=O)c4ccco4)CC3)no2)c1 | 6.94%
Cc1ccc(-c2nc(-c3ccncc3)no2)c(C)c1 | -1.78%
CN(Cc1ccccc1)C(=O)c1ccc(COc2ccccc2)cc1 | -7.59%
COc1cccc(NC(=O)C2C(c3ccccc3)C2(Cl)Cl)c1 (configuration not stated) | -0.0582%
CN(CCO)c1ccc(/C=N/Nc2nncc3ccccc23)cc1 | -4.23%
CC(C)c1ccc(NC(=O)Cn2ncc3ccccc32)cc1 | -5.91%
COc1ccc(-c2n[nH]c(C)c2-c2ccccc2OC)c(O)c1 | -3.47%
CN(CCc1ccccc1)c1ccc([N+](=O)[O-])cn1 | -0.677%
CC(C)(C)OC(=O)NC(Cc1ccccc1)C(=O)NC(CSC1CCCCO1)C(=O)NN (configuration not stated) | -3.74%
CN(CC(=O)Nc1ccc(Cl)cc1)C(=O)CNC(=O)c1ccc2ccccc2c1 | -0.426%
O=C(CCN1CCCO1)N1CCCC(N2CCN(c3cccc(C(F)(F)F)c3)CC2)C1 (configuration not stated) | 3.51%
C/C(=N\NC(=O)c1ccoc1C)c1ccccc1O | -0.0656%

SMILES | FP activity change
CC(=O)Nc1ccc(NC(=O)CC2CCCC2)cc1 | 8.07%
COc1cccc2cc(C(N)=O)/c(=N\NC(=O)c3ccccc3)oc12 | 3.41%
COc1ccc(OC)c(/C(C)=N\NC(=O)c2cc3cc(Cl)ccc3n2C)c1 | 4.34%
CCCC[C@]12Cc3cc(OC)c(OC)cc3C(O1)C1=C(CC3(CCCCC3)OC1=O)O2 | 0.345% [at 11.7 µM]
O=C(COc1ccc(S(=O)(=O)Nc2cccc(C(F)(F)F)c2)cc1)N1CCOCC1 | 3.89%
O=C(CSc1nnnn1C1CCCC1)N1CCCCC1 | 0.177%
C[C@@H]1CC[C@@]2(OC1)O[C@H]1C[C@H]3[C@@H]4CC=C5C[C@@H](O)[C@H](O)C[C@]5(C)C4CC[C@]3(C)[C@H]1[C@@H]2C (some centres not stated) | -14.6%
COc1c(O)c2c(=O)cc(OC)c3c4c(OC)cc(=O)c5c(O)c(OC)c6c(c(c1C[C@@](C)(O)[C@H]6C(C)=O)c23)c54 | -8.66%
COCCNc1cc(-c2ccccc2)nc2cc(-c3cccc(F)c3)nn12 | 2.42%
COc1ccc(OC)c(NC(=O)CN(C)CCOc2ccc(Br)cc2)c1 | -13.1%
CC(C)(c1ccccc1)c1ccc(OCCN2CCCC2)cc1 | -1.58%
CCN(CC)c1ccc(/C=N/NC(=O)CNC(=O)c2cccs2)cc1 | 2.38%
O=C(Cc1cccs1)NCc1cccc(C(F)(F)F)c1 | -0.128%
Cc1cc(S(=O)(=O)NCc2ccccn2)c(Cl)cc1Cl | -0.167%
COc1ccccc1CNS(=O)(=O)c1ccc2c(c1)NC(=O)CS2 | -0.943%
COc1ccc(CNS(=O)(=O)c2ccc(NC(=O)N3CCCCC3)cc2)cc1 | -0.428%
Oc1ccc(-c2cccc(-c3ccc(O)cc3)c2)cc1 | 0.0539%
CCCn1c(=O)c(C(=O)Nc2cc(C)ccn2)c(O)c2ccccc21 | 1.11%
Cc1cccc(C)c1NC(=O)NC1=CCCN1C | 0.307%
O=C(Nc1ccc(F)cc1)c1ccc(S(=O)(=O)NCc2cccnc2)cc1 | -2.58%
CC(C)NC(=O)COCc1cc(-c2ccc3c(c2)OCO3)on1 | 1.18%
COc1ccc(/C=N/Nc2nc(-c3ccc(C)cc3)c(C#N)c(=O)[nH]2)cc1 | 4.62%

SMILES | FP activity change
COc1ccc(NCCc2ccccn2)cc1 | 7.39%
COc1cc(Cl)ccc1OCc1cc(C(=O)N(C)CCc2c(C)n[nH]c2C)no1 | 5.22%
CCCCn1c(-c2cccc(C)c2)nc2cc3[nH]c(=O)c(C(C)C)nc3cc21 | -1.86%
CCOc1ccc(N(C(=O)c2snc(C(N)=O)c2N)C(C(=O)NCC2CCCO2)c2c[nH]c3ccccc23)cc1 (configuration not stated) | 0.995%
O=C1OC2(CCCCC2)CC2=C1C1O[C@](c3ccsc3)(Cc3ccccc31)O2 | 6.24% [at 11.7 µM]
O=C(c1noc2c1CCCC2)N1CCc2ccccc2C1 | 4.17%
O=C(Nc1ccc(Br)cc1F)C1CC(=O)N(C2CCCCC2)C1 (configuration not stated) | -3.69%
O=C(Nc1cccc(Br)c1)c1ccc2snnc2c1 | 1.58%
CCn1nnnc1SCC(=O)Nc1ccc(N(C)C)cc1 | 7.93%
CC(C)CN(CC(C)C)C(=O)CN1c2cccc3cccc(c23)S1(=O)=O | -0.109%
Cc1c(C)n(Cc2ccc(Cl)cc2)c2ccc(C(=O)NCCCN3CCOCC3)cc12 | -1.82%
COc1ccc(/C=C/c2noc(-c3ccccc3OC(C)=O)n2)cc1 | -1.92%
COc1ccc(C)cc1Nc1n[n+](-c2ccccc2)c(-c2cccc(Cl)c2Cl)s1 | -4.87%
CN(Cc1ccccc1)C(=O)C1CCCN(c2ncnc3c2nc2n3CCCCC2)C1 (configuration not stated) | 7.84%
C[n+]1cc(-c2ccccc2)oc1-c1ccccc1 | 2.02%
CS(=O)(=O)Nc1ccccc1N=C(c1ccccc1)c1ccccc1 | -3.8%
O=S1(=O)CCOC[C@H](CC2CCCCC2)N1Cc1ccc(F)cc1 | 3.27%
Cc1cc(C)n2nc(CNS(=O)(=O)c3c(F)c(F)c(F)c(F)c3F)nc2n1 | -0.766%
Cc1ccc(-c2ncc(Cl)cc2-c2ccc(S(C)(=O)=O)cc2)cn1 | -0.497%
CCc1ccccc1NC(=S)Nc1cc(OC)c(NC(=O)C(C)C)cc1OC | 2.06%
CC(=O)Oc1ccc(-c2cccc(C(=O)N3CCCCC3)c2)cc1 | -1.05%
O=P(O)(O)OC[C@H](O)CO | 1.8%

SMILES | FP activity change
CCOCCCNC(=O)C1(O)c2cc(Br)ccc2NC(=O)N1c1ccc(C)c(C)c1 (configuration not stated) | -1.16%
COC(=O)C1(C)NC(c2ccc(F)cc2)C2C(=O)N(c3ccccc3)C(=O)C21 (configuration not stated) | 1.25%
Cc1cccc(OCCC(=O)Nc2ccccc2C(N)=O)c1 | 11.1%
COc1ccc2c(C(=O)c3ccc(C)cc3)n(CCC(N)=O)[n+]([O-])c2c1 | -1.07%
Cc1ccc(N2CCN(C(=O)c3cccs3)CC2)c(C)c1 | -3.88%
c1ccc(-c2ccc(OCCN3CCOCC3)cc2)cc1 | -3.06%
COc1ccc(N(CC(=O)NCCSCc2cccc(Cl)c2)S(C)(=O)=O)cc1 | -0.4%
COc1ccc(C(=O)O/N=C(\N)c2ccccn2)cc1[N+](=O)[O-] | 2.14%
NS(=O)(=O)c1ccc2nc(NC(=O)C3=COCCO3)sc2c1 | -3.94%
COc1ccc(N2CCN(C(=O)c3cccs3)CC2)cc1 | -2.7%
CS(=O)(=O)N1CCCC(C(=O)Nc2ccccc2C(F)(F)F)C1 (configuration not stated) | -2.75%
O=C(Nc1nnc(C2=COCCO2)o1)c1ccc([N+](=O)[O-])s1 | -4.17%
CC1CCN(CC(O)COc2ccc(C(=O)c3ccccc3)cc2)CC1 (configuration not stated) | -3.11%
CC(C)(O)c1ccccc1CC[C@H](SCC1(CC(=O)O)CC1)c1cccc(/C=C/c2ccc3ccc(Cl)cc3n2)c1 | -1.58%
CCOc1ccc(CN2CCC(n3nccc3NC(=O)C3CC3)CC2)cc1CO | 0.299%
COc1cc(/C=C/C(=O)O)cc(S(=O)(=O)Nc2ccccc2C(=O)NCCc2ccccc2)c1OC | 3.17%
Cc1cc(=O)[nH]c(Nc2cccc(Br)c2)n1 | 0.992%
CCCc1cc(C(=O)Nc2ccc(Cl)cn2)cs1 | -1.52%
Cc1ccc(S(=O)(=O)NCC2CCC(C(=O)N3CCOCC3)CC2)cc1 (configuration not stated) | -11.9%
